Assay results from PubChem BioAssay (Tox21).
Results filed as inconclusive are left out. Calls of active or inactive are those of the source. Unless noted, calls come from the whole dose curve; as a rule, active = well fitted curve in the direction sought with a large enough effect in the repeat runs; inconclusive = weak or mixed curves; inactive = no such curve, though single readings can be large; an effect the other way counts as inactive or inconclusive.

Experiments:
[1] = target: Thyrotropin receptor (Homo sapiens) (UniProt P16473); experiment: qHTS assay to identify small molecule agonists of the thyroid stimulating hormone receptor (TSHR) signaling pathway (AID 1224843; calls by dose curve; note: nearly all actives have a fitted effect of over 45% in size)
Sequence of Thyrotropin receptor (Homo sapiens) (P16473 whole entry, looked up): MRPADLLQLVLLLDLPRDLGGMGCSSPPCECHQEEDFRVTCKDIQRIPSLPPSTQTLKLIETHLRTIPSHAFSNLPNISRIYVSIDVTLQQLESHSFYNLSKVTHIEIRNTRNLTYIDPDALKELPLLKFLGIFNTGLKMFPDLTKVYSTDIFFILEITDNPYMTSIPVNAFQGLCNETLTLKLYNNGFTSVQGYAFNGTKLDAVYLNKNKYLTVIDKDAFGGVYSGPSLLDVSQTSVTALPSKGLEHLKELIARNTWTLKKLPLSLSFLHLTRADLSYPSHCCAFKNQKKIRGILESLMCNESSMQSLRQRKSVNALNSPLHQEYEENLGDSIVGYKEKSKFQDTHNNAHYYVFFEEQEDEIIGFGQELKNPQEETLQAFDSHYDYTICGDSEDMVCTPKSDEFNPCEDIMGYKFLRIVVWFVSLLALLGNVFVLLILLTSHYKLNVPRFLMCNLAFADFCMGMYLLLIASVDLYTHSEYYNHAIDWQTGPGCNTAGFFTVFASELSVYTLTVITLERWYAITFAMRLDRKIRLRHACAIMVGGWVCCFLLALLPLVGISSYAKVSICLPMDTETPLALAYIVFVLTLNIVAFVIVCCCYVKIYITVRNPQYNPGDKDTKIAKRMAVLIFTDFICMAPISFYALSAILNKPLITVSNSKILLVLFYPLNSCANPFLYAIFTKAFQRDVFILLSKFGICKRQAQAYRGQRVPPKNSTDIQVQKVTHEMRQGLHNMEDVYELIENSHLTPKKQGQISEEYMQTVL
In short: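 Agonist-mode screen: TSHR HEK293 cells received test chemicals for half an hour at room temperature, then HTRF cAMP detection reagents for one hour prior to fluorescence measurement. Each chemical ran as a 15-concentration series, triplicated.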

[2] = qHTS assay to identify small molecule agonists of the hypoxia (HIF-1) signaling pathway - cell viability counter screen (AID 1224844; calls by dose curve; note: nearly all actives have a fitted effect of over 50% in size)
In short: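 Viability counter screen: HRE-bla ME-180 cells plated 5 hrs before compound addition, treated 17 hrs at 37C and 5% CO2, then CellTiter-Glo added after the FRET reporter read; luminescence after 30 min.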

[3] = qHTS assay to identify small molecule agonists of H2AX (AID 1224845; active = well fitted activation curve with a large enough effect in the signal ratio in the repeat runs, not every such curve was filed as active; the % refers to the signal ratio)
In short: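 Wild-type CHO-K1 cells, plated overnight, exposed 3hr at 37C to 15 concentrations (0.76% DMSO final). Lysed, then HTRF anti-pH2AX (S139) cryptate and anti-H2AX-d2 antibodies, 24 hr room temperature; 665/620 nm emission read.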

[4] = qHTS assay to identify small molecule agonists of the hypoxia (HIF-1) signaling pathway (AID 1224846; active = well fitted activation curve with a large enough effect in the signal ratio in the repeat runs, not every such curve was filed as active; the % refers to the signal ratio)
In short: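 Agonist mode reporter screen. ME-180 cells stably expressing bla under HRE control received test compounds in DMSO for 17 hrs (37C, 5% CO2), and beta-lactamase activity was then detected with the CCF4-AM FRET substrate.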

[5] = qHTS assay to identify small molecule agonists of H2AX - cell viability counter screen (AID 1224847; calls by dose curve; note: top concentration of the series differs between compounds; nearly all actives have a fitted effect of over 30% in size)
In short: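 Compounds tested at 15 concentrations were incubated 3 hr at 37C with wild-type CHO-K1 cells; cellular ATP-based luminescence (CellTiter-Glo) indicated viability.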

[6] = qHTS RealTime-Glo MT Cell Viability Assay in HepG2 cells - 24 hour (AID 1224867); note: nearly all actives have a fitted effect of over 50% in size
In short: (§1)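 HepG2 cells (600/well) were dispensed with RealTime-Glo reagents, incubated 5 h at 37 °C, then treated with compounds in DMSO for up to 40 h. Nonlytic NanoLuc luminescence reflecting viable cells was read at each stated time point.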

[7] = qHTS RealTime-Glo MT Cell Viability Assay in HEK293 cells - 32 hour (AID 1224868); note: top concentration of the series differs between compounds; nearly all actives have a fitted effect of over 50% in size
In short: (§2)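 HEK293 cells seeded with NanoLuc/prosubstrate reagent, rested 5 h at 37 C, then dosed and kept at 37 C up to 40 h. Nonlytic real-time luminescence from viable cells read at 0, 8, 16, 24, 32 and 40 h.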

[8] = A CellTox Green Cytotoxicity Assay to monitor cytotoxicity in HEK293 cells - 0 hour (AID 1224869); note: nearly all actives have a fitted effect of over 50% in size
In short: (§3)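 Dead-cell fluorescence measured kinetically: asymmetric cyanine dye, HEK293, 600 cells/well, 5 h settle, 23 nL cpd/DMSO, 37 C, reads 0–40 h every 8 h.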

[9] = qHTS RealTime-Glo MT Cell Viability Assay in HepG2 cells - 40 hour (AID 1224870); note: nearly all actives have a fitted effect of over 50% in size
In short: (§4)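 HepG2 cells (600/well) mixed with RealTime-Glo MT reagent, settled 5 h at 37 C/5% CO2 before compound addition. Nonlytic NanoLuc luminescence from viable-cell prosubstrate reduction read repeatedly during 40 h treatment at 37 C.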

[10] = A CellTox Green Cytotoxicity Assay to monitor cytotoxicity in HEK293 cells - 40 hour (AID 1224871); note: nearly all actives have a fitted effect of over 45% in size
In short: as §3

[11] = qHTS RealTime-Glo MT Cell Viability Assay in HEK293 cells - 16 hour (AID 1224872)
In short: as §2

[12] = qHTS RealTime-Glo MT Cell Viability Assay in HepG2 cells - 8 hour (AID 1224873); note: nearly all actives have a fitted effect of over 55% in size
In short: as §4

[13] = qHTS RealTime-Glo MT Cell Viability Assay in HEK293 cells - 40 hour (AID 1224874); conditions: RealTime-Glo luminescence; max response: hits give low values; note: nearly all actives have a fitted effect of over 50% in size
In short: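 600 HEK293 cells per well, dispensed already mixed with RealTime-Glo MT reagents. Compound dosing came 5 h later. The same wells were read for luminescence at 0, 8, 16, 24, 32 and 40 h of exposure at 37 C.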

[14] = A CellTox Green Cytotoxicity Assay to monitor cytotoxicity in HEK293 cells - 24 hour (AID 1224875); note: series mostly up to about 77 µM; nearly all actives have a fitted effect of over 45% in size
In short: as §3

[15] = A CellTox Green Cytotoxicity Assay to monitor cytotoxicity in HepG2 cells - 16 hour (AID 1224876); note: nearly all actives have a fitted effect of over 45% in size
In short: (§5)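 First, HepG2 cells (600/well) mixed with reagent were plated; second, after 5 h at 37 C they received compounds via pintool; third, fluorescence was measured at 0 h through 40 h at 8 h intervals.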

[16] = qHTS RealTime-Glo MT Cell Viability Assay in HepG2 cells - 32 hour (AID 1224877); note: nearly all actives have a fitted effect of over 55% in size
In short: as §1

[17] = A CellTox Green Cytotoxicity Assay to monitor cytotoxicity in HepG2 cells - 24 hour (AID 1224878); note: nearly all actives have a fitted effect of over 45% in size
In short: as §5

[18] = A CellTox Green Cytotoxicity Assay to monitor cytotoxicity in HepG2 cells - 40 hour (AID 1224879); note: nearly all actives have a fitted effect of over 40% in size
In short: as §5
% is set by controls: 0 for no effect and ±100 for the full control effect.

CC/C=C\CCOC(=O)C(C)C
inactive: Potency [1] | Potency [2] | Potency [3] | outcome [4] | Potency [5] | Potency [6] | Potency [7] | Potency [8] | Potency [9] | Potency [10] | Potency [11] | outcome [12] | max response [13] -2.11% | Potency [14] | Potency [15] | Potency [16] | Potency [17] | Potency [18]

O=C(O)[C@@H]1CSCN1
inactive: Potency [1] | Potency [2] | Potency [3] | outcome [4] | Potency [5] | Potency [6] | Potency [7] | Potency [8] | Potency [9] | Potency [10] | Potency [11] | max response [13] 2.01% | Potency [14] | Potency [15] | Potency [16] | Potency [17] | Potency [18]

CCC/C=C/CO
inactive: Potency [1] | Potency [2] | Potency [3] | outcome [4] | Potency [5] | Potency [6] | Potency [7] | Potency [8] | Potency [9] | Potency [10] | Potency [11] | outcome [12] | max response [13] 0.426% | Potency [14] | Potency [15] | Potency [16] | Potency [17] | Potency [18]

Cc1c(C(=O)NCCO)[n+](=O)c2ccccc2n1[O-]
inactive: Potency [1] | Potency [2] | Potency [3] | outcome [4] | Potency [5] | Potency [6] | Potency [7] | Potency [8] | Potency [9] | Potency [10] | Potency [11] | outcome [12] | max response [13] 0.805% | Potency [14] | Potency [15] | Potency [16] | Potency [17] | Potency [18]

CC1=C(O)C(=O)OC1C (stereo not given)
inactive: Potency [1] | Potency [2] | Potency [3] | outcome [4] | Potency [5] | Potency [6] | Potency [7] | Potency [8] | Potency [9] | Potency [10] | Potency [11] | outcome [12] | max response [13] 1.31% | Potency [14] | Potency [15] | Potency [16] | Potency [18]

NS(=O)(=O)c1cc(-c2nn[nH]n2)c(NCc2cccs2)cc1Cl
inactive: Potency [1] | Potency [2] | Potency [3] | outcome [4] | Potency [5] | Potency [6] | Potency [7] | Potency [8] | Potency [9] | Potency [10] | Potency [11] | outcome [12] | max response [13] -3.29% | Potency [14] | Potency [15] | Potency [16] | Potency [17] | Potency [18]

Cc1c(N)cccc1N
inactive: Potency [1] | Potency [2] | Potency [3] | outcome [4] | Potency [5] | Potency [6] | Potency [7] | Potency [8] | Potency [9] | Potency [10] | Potency [11] | outcome [12] | max response [13] 12.2% | Potency [14] | Potency [15] | Potency [16] | Potency [17] | Potency [18]

C=CCc1cc(OC)c(O)c(C(=O)NCCO)c1
inactive: Potency [1] | Potency [2] | Potency [3] | outcome [4] | Potency [5] | Potency [6] | Potency [7] | Potency [8] | Potency [9] | Potency [10] | Potency [11] | outcome [12] | max response [13] 15.9% | Potency [14] | Potency [15] | Potency [16] | Potency [18]

C=CC1CO1 (stereo not given)
inactive: Potency [1] | Potency [2] | Potency [3] | outcome [4] | Potency [5] | Potency [6] | Potency [7] | Potency [8] | Potency [9] | Potency [10] | Potency [11] | outcome [12] | max response [13] 6.13% | Potency [14] | Potency [15] | Potency [16] | Potency [18]

OCc1ccccc1O
inactive: Potency [1] | Potency [2] | Potency [3] | outcome [4] | Potency [5] | Potency [6] | Potency [7] | Potency [8] | Potency [9] | Potency [10] | Potency [11] | max response [13] -16.1% | Potency [14] | Potency [15] | Potency [16] | Potency [17] | Potency [18]

CC(C)c1ccccc1
inactive: Potency [1] | Potency [2] | Potency [3] | outcome [4] | Potency [5] | Potency [6] | Potency [7] | Potency [8] | Potency [9] | Potency [11] | outcome [12] | max response [13] 1.09% | Potency [14] | Potency [15] | Potency [16] | Potency [18]

CS(=O)(=O)c1ccc([C@@H](O)[C@@H](CF)NC(=O)C(Cl)Cl)cc1
inactive: Potency [1] | Potency [2] | Potency [3] | outcome [4] | Potency [5] | Potency [6] | Potency [7] | Potency [8] | Potency [9] | Potency [10] | Potency [11] | outcome [12] | max response [13] 11.3% | Potency [14] | Potency [15] | Potency [16] | Potency [17] | Potency [18]

CC(=O)OC(C)OC(C)=O
inactive: Potency [1] | Potency [2] | Potency [3] | outcome [4] | Potency [6] | Potency [7] | Potency [8] | Potency [9] | Potency [10] | Potency [11] | outcome [12] | max response [13] 0.965% | Potency [14] | Potency [15] | Potency [16] | Potency [18]

CCOc1ccc(NS(=O)(=O)c2ccc(N)cc2)nn1
inactive: Potency [1] | Potency [2] | Potency [3] | outcome [4] | Potency [5] | Potency [6] | Potency [8] | Potency [9] | Potency [10] | outcome [12] | Potency [14] | Potency [15] | Potency [16] | Potency [17] | Potency [18]
